An excerpt weighted towards active compounds, which were near 7.2% of everything screened.
RE007 growth inh = less growth of the S. pombe RE007 Vpr strain | S. pombe RE007 Vpr strain, BacTiter-Glo ATP luminescence, 24 h | Potency, µM (doses to about 92.2 µM), for the others: at the highest dose activity change, negative = less growth, hits mostly inhibitors | 360,000 tested, 0.21% active; active = well fitted falling curve with a large enough effect; inconclusive = small, poorly fitted or top-dose-only effect; inactive = no such curve, though single readings can be large or run the other way; also: nearly all actives have a fitted effect of over 50% in size
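Fission yeast strain RE007, carrying one chromosomally integrated HIV-1 vpr copy, was seeded at OD 0.01 in PMG+AL medium with 23 nL pinned compound. After 24 h at 30 °C and 99% humidity, viability was read by BacTiter-Glo luminescence.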
HCV inh = HCV inhibition. Huh7.5.1 HCVcc-Cre infection, luciferase reporter, 44 h. Potency, µM (doses to about 41.8 µM), for the others: at the highest dose activity change, negative = inhibition, actives largely listed as inhibitors. 340,000 tested, 3.4% active
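Luciferase read-out (15 sec integration) after a 15 min room-temperature substrate step quantifies HCVcc-Cre infection. Cells, 1,000 per well, had compound added 4 h post-plating, then virus at ~0.5 moi, and were cultured 44 h.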
Lassa entry inh = inhibitors of Lassa virus binding or cell entry; Lassa virus pseudotype entry inhibition, cell reporter; Potency, µM (top dose mostly 37.9 µM), for inactives: at the top dose activity change, negative = inhibition, actives largely listed as inhibitors; 300,000 tested, 1.2% active; AID 540256; calls by dose curve; tested in HEK293 cells; also: nearly all actives have a fitted effect of over 50% in size
Marburg entry inh = blocks Marburg virus binding to or entry into cells; Marburg virus pseudotyped entry inhibition, cell reporter; Potency, µM (top dose mostly 37.8 µM), for the others: top-dose activity change, negative = inhibition, most hits filed as inhibitors; 300,000 tested, 1.8% active; calls by dose curve; tested in HEK293 cells
Sm TGR inh = inhibitors of Schistosoma mansoni thioredoxin glutathione reductase; purified TGR, DTNB reduction, TNB absorbance 405 nm; Potency, µM (highest dose often 114 µM), for the others: top-dose activity change, negative = inhibition, hits mostly inhibitors; 360,000 tested, 3% active; AID 485364; also: nearly all actives have a fitted effect of over 60% in size
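Kinetic colorimetric format: TGR-catalysed, NADPH-driven DTNB reduction monitored via TNB absorbance. Enzyme dispensed at 20 nM; compound exposure 15 min at room temperature before reaction start.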
FMDV inh = blocks foot and mouth disease virus; FMDV antiviral cell-based qHTS; Potency, µM (top dose mostly 57.9 µM), without a hit: top-dose activity change, negative = inhibition, usual class: inhibitors; 410,000 tested, 1.2% active; AID 1159524; calls by dose curve; tested in HEK293T cells; also: read-out not given here; nearly all actives have a fitted effect of over 45% in size
Starred values were filed as active, the others as inactive; ? = inconclusive; / = not tested or not shown; [ ] = dose if it differs, or a comment. Unless noted, calls follow the shape of the dose curve; as a rule, active = well fitted curve in the direction sought with a large enough effect; inconclusive = small, poorly fitted or top-dose-only effect, or another doubt; inactive = no such curve, though single readings can be large; an effect the other way counts as inactive or inconclusive. % is scaled to controls: 0 for no effect and ±100 for the full control effect; potency is read from the fitted curve at half-maximal effect.

SMILES	RE007 growth inh	HCV inh	Lassa entry inh	Marburg entry inh	Sm TGR inh	FMDV inh
CCOC(=O)c1ccc(NC(=S)N2CCN(CCN=CC3=C(O)CC(C)(C)CC3=O)CC2)cc1	37%	?	0%	13%[46.1 µM]	1.1µM*	-11%
Cc1cc(-c2ccc(C)c(S(=O)(=O)NCC3CCN(Cc4ccc(F)cc4)CC3)c2)on1	0%	8.9µM*	?	?	-9%	-10%
Cc1ccc(S(=O)(=O)NCCOC(=O)Nc2sc(=S)n(C)c2C)cc1	-1%	?	-2%	2%	11µM*	/
COc1ccc(Cl)cc1NC(=O)c1ccc(CN2C(=O)CCn3nc(C)cc32)cc1	/	/	?	/	5%	-29%
O=C(CCCc1ccccc1)NCCc1ccccc1	3%	-3%	/	/	-1%	72%
Cc1c(C(=O)NCc2ccc(F)cc2)sc2nc3n(c(=O)c12)CCC3	/	/	9%[46.1 µM]	/	-1%	-7%
COc1ccc(-c2nc3ccc([N+](=O)[O-])cc3[nH]2)cc1	-25%	-12%	8.9µM*	?	0%	-70%
Cc1ccc(NC(=O)CS(=O)(=O)c2nc(-c3ccc(C)cc3)cn2-c2ccc(C)cc2)cc1	/	/	?	?	11%	19%
Cc1c(C)n(Cc2ccccc2)c2ccc(C(=O)OCCCN(C)C)cc12	-18%	?	?	10µM*	31%	-8%
CC(=O)Nc1ccc(N(C(=O)Cc2c[nH]c3ccccc23)C(C(=O)NC2CCCCC2)c2ccco2)cc1 (configuration not stated)	12%	?	5.8µM*	-16%	-21%	10%
COCCNC(=O)/C(C#N)=C/c1ccc(O)cc1	?	5%	/	2%	-9%	46%
COc1ccc(Cn2nnnc2C(c2ccc(F)cc2)N2CCN(C3CCCC3)CC2)cc1 (configuration not stated)	4%	?	?	10µM*	-3%	-10%
C=CCn1c(O)c(N=Nc2ccccc2)c2ccccc21	4%	15%	6%[46.1 µM]	-14%[46.1 µM]	40µM*	-4%
CN1C(=O)C(Cc2c[nH]c3ccccc23)NC1=S (configuration not stated)	/	/	/	/	/	19%
COCCNc1nnc(SC(C)C(=O)Nc2ccc(-c3nc4ccc(C)cc4s3)cc2)s1 (configuration not stated)	8%	6.3µM*	?	?	5%	-20%
CC1CC(C)CN(CC(O)COCCOc2ccc(Br)cc2)C1 (configuration not stated)	-1%	?	?	13µM*	3%	-26%
CC(C)Oc1ccc(C(=O)Nc2nnc(SCC(=O)N3CCOCC3)s2)cc1	-13%	3%	2.8µM*	?	-4%	?
Cn1c(=O)oc2cc(S(=O)(=O)N3CCCC(C(=O)N4CCN(c5cccc(Cl)c5)CC4)C3)ccc21 (configuration not stated)	/	/	3%[46.1 µM]	-16%[46.1 µM]	2%	25µM*
Cc1ccccc1OCC(=O)Nc1ccc(N2CCN(C(=O)c3ccco3)CC2)cc1	?	?	?	?	-12%	28µM*
CCN(CC)C(=O)c1cccc(-c2csc(C(C)(O)c3ccc(OC)cc3)n2)c1 (configuration not stated)	2%	/	/	/	/	-29%
CCC1C(=O)NCCN1Cc1ccc2c(c1)CN(Cc1ccc(OC)c(OC)c1)CCO2 (configuration not stated)	/	/	/	/	/	-17%
COc1ccc(NC(=O)CC(c2ccccc2)c2ccco2)cc1 (configuration not stated)	18%	-4%	-10%	-4%[46.1 µM]	40µM*	29%
Cc1ccc(CCNC(=O)c2cnc3c(-c4ccc(F)cc4)c(C)nn3c2C)cc1	/	/	28%[46.1 µM]	/	3%	-8%
Cc1cccc(-c2noc(-c3ccccc3NC(=O)C3CC(=O)N(c4ccccc4C)C3)n2)c1 (configuration not stated)	/	/	6%[46.1 µM]	-3%[46.1 µM]	-5%	-11%
CN(C(=O)CSc1cn(CC(=O)N2CCCCCC2)c2ccccc12)c1ccccc1	/	/	-15%[46.1 µM]	/	1%	5%
CCCCC1=CC2=CC(=O)C(C)(OC(=O)c3cccs3)C(=O)C2=CO1 (configuration not stated)	-15%	12%	/	/	/	-16%
Cc1ccc2c(CNCc3cccs3)c(C(=O)O)n(Cc3ccc(F)cc3)c2c1	/	/	?	/	-2%	-4%
Cc1nccc2c1[nH]c1ccccc12	1%	?	0%	?	-7%	-7%

Screening data: PubChem BioAssay, National Center for Advancing Translational Sciences (NCATS)
